This is a sample that favours compounds with a hit; in the whole collection about 4.6% have one here.
ADAM10 inh – inhibits human ADAM10 | actives 0.62% (n = 370,000) | recombinant ADAM10, EDANS/DABCYL FRET peptide cleavage, 3 h | inhibition, % at 7 µM | O14672;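 active means inhibition above a per-campaign cutoff equal to the mean of compounds falling between control-based bounds plus 3 SD, cut at about 20% in these data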
Target sequence (O14672 214-748 limits assumed): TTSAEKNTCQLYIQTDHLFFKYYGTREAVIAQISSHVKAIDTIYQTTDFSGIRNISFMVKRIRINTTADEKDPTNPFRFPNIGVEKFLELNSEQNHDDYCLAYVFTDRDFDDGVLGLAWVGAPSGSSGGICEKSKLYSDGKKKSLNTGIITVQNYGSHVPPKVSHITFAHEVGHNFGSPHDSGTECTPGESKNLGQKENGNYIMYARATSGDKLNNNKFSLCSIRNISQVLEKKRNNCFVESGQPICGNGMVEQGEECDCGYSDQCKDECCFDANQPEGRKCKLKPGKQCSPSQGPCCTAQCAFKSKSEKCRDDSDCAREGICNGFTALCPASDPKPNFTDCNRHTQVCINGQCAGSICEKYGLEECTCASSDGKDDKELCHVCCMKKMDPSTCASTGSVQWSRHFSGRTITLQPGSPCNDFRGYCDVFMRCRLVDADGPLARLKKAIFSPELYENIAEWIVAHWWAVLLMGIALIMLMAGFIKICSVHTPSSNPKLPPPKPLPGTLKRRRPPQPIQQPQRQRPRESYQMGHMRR
ADAM17 inh – ADAM17 inhibition, QFRET primary screen; P78536; recombinant ADAM17, EDANS/DABCYL FRET peptide cleavage; inhibition, % at 6.95 µM; actives 0.83% (n = 370,000);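 active means inhibition above the mean of compounds lying between control limits plus 3 SD, set per campaign, cut at about 8.5% in these data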
GRIN3A LBD mod – NR3A (human) ligand-binding domain modulation | NR3A LBD differential scanning fluorimetry, Tm shift; 0% = protein alone, 100% = glycine-bound protein | Tm shift relative to glycine control, % at 25 µM | actives 2.5% (n = 340,000);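 active means melting temperature shift of at least 10% of the positive control shift, at one fixed dose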
FAS TE block – blocks the thioesterase domain of human fatty acid synthase; P49327; recombinant FAS-TE, OMFH fluorogenic substrate, fluorescence endpoint; inhibition, % at 15 µM; actives 0.67% (n = 360,000);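 active means compounds whose normalised, plate-corrected inhibition of enzyme fluorescence in the single-dose primary screen is 50% or more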
proKLK7 act – proKLK7 (human) activation, primary screen; P49862; purified proKLK7, EDANS-DABCYL substrate fluorescence; 100% is mature enzyme control, 0% vehicle; activation, % at 7 µM; actives 0.9% (n = 370,000); AID 652039;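 active means activation above the mean of all tested compounds plus 3 SD, computed per campaign excluding outliers beyond control limits, cut at about 13% in these data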
Hits are given with their value; – = inactive; · = not tested or not shown.

SMILES	ADAM10 inh	ADAM17 inh	GRIN3A LBD mod	FAS TE block	proKLK7 act
COc1ccc2c(c1)CO[C@H]([C@H](O)COC(C)=O)[C@H]2/C=C/c1ccccc1	–	–	·	·	–
COc1cc(N/N=C(\C)c2ccc(O)c(C)c2)nc(-c2ccccc2)n1	–	–	22	–	–
O=C(N/N=C/c1ccc(F)c(F)c1)c1cc2c(s1)-c1ccccc1CC2	–	–	26.7	–	–
O=C(Nc1ccc(F)cc1)Nc1ccc(NC(=O)c2ccccc2O)cc1	–	–	32	–	–
Cc1ccc(NC(=O)Cn2nnc(C(=O)NCc3cccs3)c2N)cc1Cl	–	–	16.3	–	–
C/C(=N\Nc1cccc([N+](=O)[O-])c1)c1cc2ccccc2o1	–	–	29.3	–	–
N#CCC(=O)N/N=C/c1cn(Cc2ccc(Cl)c(Cl)c2)c2ccccc12	–	–	31	–	–
CCC(NC(=O)CCCN1C(=O)COc2ccc(C)cc21)c1ccccc1 (stereo unspecified)	–	–	·	·	–
Cc1cc(NC(=O)/C=C/c2ccc(F)cc2)n(-c2nc3ccccc3[nH]2)n1	–	–	12.2	–	–
O=C(Cn1nnc(-c2cc(C(F)(F)F)cc(C(F)(F)F)c2)n1)NNC(=S)Nc1ccc(Cl)cc1	–	–	36	–	–
Cc1nnn(-c2nonc2N)c1C(=O)N/N=C/c1cccc2ccccc12	–	–	33	–	–
CCCCNC(=O)C[C@H]1C[C@@]2(C(=O)OC)C(=C[C@H](COCc3ccccc3)O[C@@H]2C)N(CCc2ccc(OC)c(OC)c2)C1=O	–	–	·	·	–
CCOC1=C2[C@H](c3ccccc3)N(S(=O)(=O)c3ccc(C)cc3)C[C@H]2n2c(=O)n(-c3ccccc3)c(=O)n2C1	–	–	·	–	–
N#CC1=C(SCC(=O)NC23CC4CC(CC(C4)C2)C3)NC(=O)C(C#N)C12CCCCC2 (stereo unspecified)	–	–	12	–	–
CCOC(=O)CCCNC(=O)COC(=O)c1cc(C)cc(C)c1	–	–	–	–	–
O=C(Nc1ccc(N2C(=O)C3CCCCC3C2=O)cc1Cl)c1cccs1 (stereo unspecified)	–	–	18	–	–
C#CCOCCOCCOCCNc1nc(N2CCN(C(=O)CCCCCCCCCCNC(=O)[C@H](CO)n3cc(CCCSC)nn3)CC2)nc(N2CCN(C(=O)CCCCCCCCCCNC(=O)[C@H](CCCCN)n3cc(CCO)nn3)CC2)n1	–	–	28	–	–
CCCCN(C)C(=O)c1cc2cc3ccc(OC)cc3nc2o1	–	–	–	–	–
O=C(NC(=S)Nc1cc(-c2nc3ccccc3[nH]2)ccc1Cl)c1ccc2c(c1)OCO2	–	–	18	–	–
N#CC1=C(SCC(=O)NC2CC2)NC(=O)C(C#N)C12CCCCC2 (stereo unspecified)	–	–	–	–	–
O=C1c2ccccc2CCC12N=NCC2c1ccc(Br)cc1 (stereo unspecified)	–	–	11	–	–
C#CCOCCOCCOCCNc1nc(N2CCN(C(=O)CCCCCCCCCCNC(=O)[C@@H](CCSC)n3cc(CCO)nn3)CC2)nc(N2CCN(C(=O)CCCCCCCCCCNC(=O)[C@H](CCSC)n3cc(CCO)nn3)CC2)n1	–	–	–	–	–
Cc1nnc2nc(N)[nH]n2c1=O	–	–	·	·	–
COc1ccc(C2CC(c3cccc(C(F)(F)F)c3)=NN2c2ccc(S(N)(=O)=O)cc2)cc1 (stereo unspecified)	–	–	28	–	–
COc1ccc(-c2c(C)oc3c(CN4CCN(CCO)CC4)c(O)ccc3c2=O)cc1OC	–	–	–	–	–
SMILES	ADAM10 inh	ADAM17 inh	GRIN3A LBD mod	FAS TE block	proKLK7 act
Cc1coc2cc3oc(=O)cc(C)c3cc12	–	–	–	–	–
O=C(CO/N=C/c1cccc([N+](=O)[O-])c1)Nc1ccc2ccccc2c1	–	–	13	–	–
O=C(O)CN1C(=O)/C(=C\C(Br)=C\c2ccccc2)SC1=S	–	–	13	–	–
NS(=O)(=O)c1ccc(N2N=C(c3ccccc3)CC2c2cccc(Cl)c2)cc1 (stereo unspecified)	–	–	24	–	–
Cc1ccc(S(=O)(=O)/C(C#N)=C/c2c(N3CC(C)OC(C)C3)nc3c(C)cccn3c2=O)cc1 (stereo unspecified)	–	–	–	56	–
CCCCc1cccc2[nH]cc(C)c12	–	–	·	·	–
C#CCOCCOCCOCCNc1nc(N2CCN(C(=O)CCCCCCCCCCNC(=O)[C@H]([C@@H](C)CC)n3cc(CCCCCN)nn3)CC2)nc(N2CCN(C(=O)CCCCCCCCCCNC(=O)[C@H](CO)n3cc(CCCCCN)nn3)CC2)n1	·	·	28	–	·
CCCC1CCC2(CCCN2CCOC(=S)Nc2ccccc2)CC1 (stereo unspecified)	–	–	·	·	·
CCCCCn1cc(CCC(=O)Nc2ccc(N(C)c3ccccn3)cc2)c2ccccc21	–	–	·	·	–
CCn1c(SCC(=O)Nc2ccc(C(C)=O)cc2)nc2c([nH]c3ccccc32)c1=O	–	–	13.8	–	–
O=C1N(c2ccccc2)C2CS(=O)(=O)CC2N1c1ccc(Cl)c(Cl)c1 (stereo unspecified)	–	–	30.2	–	–
O=S(=O)(Nc1ccc2oc(-c3ccccc3)nc2c1)c1ccccc1	–	–	–	–	–
COC(=O)[C@]12C[C@H](CC(=O)NCc3cccc4ccccc34)C(=O)N(Cc3ccco3)C1=C[C@H](C(C)C)O[C@@H]2C1CC1	–	–	·	·	–
C/C(=N\Nc1cc(-c2ccccc2)nc(-c2ccccc2)n1)c1ccc(O)c(C)c1	–	–	28	–	–

Screening results: PubChem, several laboratories
